Assay results taken from PubChem BioAssay AID1159580 (chemical genetic matrix, 2015).
The campaign covered roughly 5,500 compounds. About 2,000 (36%) were called active. Roughly 18% stayed inconclusive and do not appear here. Rule as the data show it: active = normalized growth mostly below about 0.91 (no sharp cut-off); inconclusive = no clear call, values can overlap the other calls; inactive = mostly above about 0.92. This is one part of the list.

Assay: chemical genetic growth profiling, strain panel (AID 1159580);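 also: tested at 20 µM; growth read once vehicle control cultures reached saturation at 30 °C; 1 = growth at the plate median or of vehicle wells; lower values mean less growth of the strain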
Settings: growth OD

Measured: normalized growth

NS(=O)(=O)c1ccc(-n2ncc3ccccc3c2=O)cc1
inactive: S. cerevisiae deletion strains, locus YAL013W, strain DEP1, active compounds read low 1.02 | S. cerevisiae deletion strains, locus YBR229C, strain ROT2, active compounds read low 1.01 | S. cerevisiae deletion strains, locus YCL061C, strain MRC1, active compounds read low 1.01 | S. cerevisiae deletion strains, locus YDL101C, strain DUN1, active compounds read low 1.04 | S. cerevisiae deletion strains, locus YDL134C, strain PPH21, active compounds read low 1.02 | S. cerevisiae deletion strains, locus YDR150W, strain NUM1, active compounds read low 0.989 | S. cerevisiae deletion strains, locus YEL061C, strain CIN8, active compounds read low 0.987 | S. cerevisiae deletion strains, locus YGR078C, strain PAC10, active compounds read low 1.02 | S. cerevisiae deletion strains, locus YHR030C, strain SLT2, active compounds read low 1.05 | S. cerevisiae deletion strains, locus YHR087W, strain rtc3, active compounds read low 1 | S. cerevisiae deletion strains, locus YJR043C, strain POL32, active compounds read low 1.01 | S. cerevisiae deletion strains, locus YJR075W, strain HOC1, active compounds read low 1.02 | S. cerevisiae deletion strains, locus YKL190W, strain CNB1, active compounds read low 1 | S. cerevisiae deletion strains, locus YLR039C, strain RIC1, active compounds read low 1.01 | S. cerevisiae deletion strains, locus YLR058C, strain SHM2 (second series), active compounds read low 0.994 | S. cerevisiae deletion strains, locus YLR085C, strain ARP6, active compounds read low 0.984 | S. cerevisiae deletion strains, locus YLR262C, strain YPT6, active compounds read low 1.06 | S. cerevisiae deletion strains, locus YML094W, strain GIM5, active compounds read low 0.986 | S. cerevisiae deletion strains, locus YMR219W, strain ESC1, active compounds read low 1 | S. cerevisiae deletion strains, locus YMR263W, strain SAP30, active compounds read low 1.01 | S. cerevisiae deletion strains, locus YMR307W, strain GAS1, active compounds read low 0.981 | S. cerevisiae deletion strains, locus YNL153C, strain GIM3, active compounds read low 0.996 | S. cerevisiae deletion strains, locus YNL298W, strain CLA4 (second series), active compounds read low 1.01 | S. cerevisiae deletion strains, locus YNL322C, strain KRE1, active compounds read low 1.01 | S. cerevisiae deletion strains, locus YNR030W, strain Alg12, active compounds read low 1.01 | S. cerevisiae deletion strains, locus YPL055C, strain LGE1, active compounds read low 1.02 | S. cerevisiae deletion strains, locus YPL241C, strain CIN2, active compounds read low 1.03 | S. cerevisiae deletion strains, locus YPR135W, strain CTF4, active compounds read low 1.06 | S. cerevisiae strains, strain wild type, active compounds read low 1.01
